Bioassay records deposited in PubChem BioAssay by National Center for Advancing Translational Sciences (NCATS).
HP1b binding inh: inhibitors of HP1-beta chromodomain binding to methylated histone tails | 390,000 tested, 0.56% active | AlphaScreen HP1-beta / biotin-H3K9me3 peptide binding | AID 540317 | Potency, µM (titrated, usually from 114 µM), for the others: at the top dose activity change, negative = inhibition, hits mostly inhibitors | P83916; also: potency is read from the fitted curve at half-maximal effect; nearly all actives have a fitted effect of over 70% in size
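AlphaScreen: HP1-beta (50 nM) preformed 30 min with biotin-H3(1-18)K9me3 peptide (50 nM) in PBS pH 7.4, 0.01% Tween-20. Compound added for 30 min at RT, then streptavidin donor/nickel chelate acceptor beads (10 ug/mL) for 30 min.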
G9a block: inhibitors of human histone lysine methyltransferase G9a | Q96KQ7 | G9a H3K9 monomethylation, AlphaScreen, 2 h | 350,000 tested, 8.8% active | Potency, µM (series often up to 102 µM), inactives show at the top dose activity, negative = inhibition, actives largely listed as inhibitors; also: potency is read from the fitted curve at half-maximal effect; % is scaled to controls: 0 for no effect and ±100 for the full control effect; nearly all actives have a fitted effect of over 75% in size
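Enzyme 20 nM + cpd, 15 min RT; add b-H3K9 pep 500 nM / SAM 20 uM; 2 h RT; anti-H3K9me1 Ab 0.5 ug/mL + SA donor / anti-rabbit acceptor beads 20 ug/mL each, 10 min; AlphaScreen read.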
JMJD2A Tudor: blocks the human JMJD2A Tudor domain; 390,000 tested, 4.4% active; AlphaScreen JMJD2A-Tudor / H3K4me3 peptide binding; Potency, µM (doses to about 114 µM), for inactives: at the highest dose activity change, negative = inhibition, hits mostly inhibitors; AID 504339; O75164; also: potency is read from the fitted curve at half-maximal effect; % is scaled to controls: 0 for no effect and ±100 for the full control effect; nearly all actives have a fitted effect of over 50% in size
BAZ2B block: blocks human BAZ2B. AlphaScreen BAZ2B-H3K14Ac peptide displacement. Potency, µM (series often up to 114 µM), for the others: at the highest dose activity change, negative = inhibition, most hits filed as inhibitors. 360,000 tested, 4.4% active. AID 504333; also: potency is read from the fitted curve at half-maximal effect; % is scaled to controls: 0 for no effect and ±100 for the full control effect; nearly all actives have a fitted effect of over 60% in size
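Compounds, titrated to a top concentration of 110 uM, were incubated 30 min at room temperature with preformed BAZ2B/acetyl-K14 H3 peptide complex (50 nM each). Proximity signal was measured by AlphaScreen after 20 min with beads.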
CtBP-E1A blk: blocks the CtBP interaction with E1A; AlphaScreen GST-E1A/His-CtBP binding, 1536-well; stronger effect = lower value; activity change, % (concentration not given with the values); 340,000 tested, 0.49% active; AID 651724; in the data active = activity change below about -65%; inconclusive = mostly about -30% to -63%; also: % is scaled to controls: 0 for no effect and ±100 for the full control effect
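AlphaScreen with 125 nM GST-E1A and 125 nM His-CtBP (5X stocks) in Tris pH 8.0, 300 mM NaCl, BSA, Tween 20, TCEP. Compounds preincubated 2 h at 37 deg C, then glutathione donor/nickel acceptor beads added for 1 h at 37 deg C in dark.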
Six1-Eya2 inh: inhibitors of human Six1/Eya2 interaction. Q15475+O00167. AlphaScreen GST-Six1/His-Eya2 binding, biochemical; stronger effect = lower value. activity change, % (test concentration not listed). 360,000 tested, 0.56% active. AID 651725; in the data active = activity change below about -65%; inconclusive = mostly about -30% to -63%; also: % is scaled to controls: 0 for no effect and ±100 for the full control effect
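AlphaScreen luminescence read after one hour at 37 °C in darkness. Pin-transferred compounds met GST-Six1 and His-Eya2 protein (5X stock 250 nM/500 nM) plus glutathione donor and Ni-chelate acceptor beads (5X, 50 ug/mL).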
* = called active by the depositor; [ ] = another dose, or the depositor's remark. Hits are enriched below; roughly 10% of the tested compounds scored in any of these assays. Unless noted, calls follow the shape of the dose curve; as a rule, active = well fitted inhibition curve with a large enough effect; inconclusive = small, poorly fitted or top-dose-only effect; inactive = no such curve, though single readings can be large or run the other way.

How did COC(=O)C(CC(=O)c1ccc(Br)cc1)n1nc(C)cc1C (centres undefined) do in these assays?
HP1b binding inh: -8%; JMJD2A Tudor: -13%; BAZ2B block: inconclusive; CtBP-E1A blk: 12; Six1-Eya2 inh: 8

How did O=C(NC(=S)Nc1ccc2c(c1)OCCO2)c1cccc2ccccc12 do in these assays?
HP1b binding inh: 6%; G9a block: 40µM*; JMJD2A Tudor: inconclusive; BAZ2B block: inconclusive; CtBP-E1A blk: -17; Six1-Eya2 inh: -17

What do the screens show for `Cc1ccc(C(=O)NC(=S)Nc2ccc3c(c2)OCCO3)c(C)c1`?
HP1b binding inh: 14%; G9a block: inconclusive; JMJD2A Tudor: inconclusive; BAZ2B block: inconclusive; CtBP-E1A blk: -14; Six1-Eya2 inh: -22

What do the screens show for `N#CN1CCC(NC(=O)c2cccc(C(F)(F)F)c2)CC1`?
JMJD2A Tudor: -8%

Results for CN(C)S(=O)(=O)c1cccc(NC(=S)N2CCc3ccccc32)c1 ?
HP1b binding inh: 14%; G9a block: -33%; JMJD2A Tudor: -26%; CtBP-E1A blk: -5; Six1-Eya2 inh: 0

How did O=C(NC(=S)Nc1cc(S(=O)(=O)N2CCOCC2)ccc1N1CCOCC1)c1ccco1 do in these assays?
HP1b binding inh: 36%; G9a block: -27%; JMJD2A Tudor: -14%; BAZ2B block: -30%; CtBP-E1A blk: 0; Six1-Eya2 inh: -2

What do the screens show for `CNCCNS(=O)(=O)c1cccc2cnccc12`?
G9a block: 30µM*

What do the screens show for `COc1ccccc1NC(=O)c1cc2c(n(-c3ccc(C)cc3)c1=O)CC(C)(C)CC2=O`?
HP1b binding inh: 14%; G9a block: 0%[59 µM]; JMJD2A Tudor: -13%; BAZ2B block: 6%

How did COc1cc(C(C)=O)ccc1OCC(=O)Nc1cc(Cl)ccc1-n1cncn1 do in these assays?
HP1b binding inh: 24%; G9a block: -1%; JMJD2A Tudor: -16%; BAZ2B block: 5%; CtBP-E1A blk: 3; Six1-Eya2 inh: 0

Results for COc1ccc(CNC(=O)CSCc2ccc(C)cc2)c(OC)c1 ?
HP1b binding inh: 58%; G9a block: -2%[59 µM]; JMJD2A Tudor: -3%; BAZ2B block: 6%

What do the screens show for `OC[C@H](S)CS`?
G9a block: 1µM*

Results for C=CCc1ccc(OCCCOc2ccc(C)cc2OC)c(OC)c1 ?
HP1b binding inh: 41%; G9a block: -1%; JMJD2A Tudor: -6%[11.4 µM]; BAZ2B block: 59%; CtBP-E1A blk: 9; Six1-Eya2 inh: 6

How did O=C(COc1ccc(F)cc1Cl)Nc1cccc(S(=O)(=O)N2CCCCCC2)c1 do in these assays?
HP1b binding inh: 53%; G9a block: -6%[59 µM]; JMJD2A Tudor: -3%; BAZ2B block: 13%; CtBP-E1A blk: -10; Six1-Eya2 inh: 6

How did CCC1=NN(C(=O)c2ccc(Br)cc2)C(O)(c2ccccc2)C1 (centres undefined) do in these assays?
HP1b binding inh: 18%; G9a block: 18%; JMJD2A Tudor: -32%; BAZ2B block: 50µM*; CtBP-E1A blk: 6; Six1-Eya2 inh: -7

Results for COc1ccc(C2c3sc(=O)[nH]c3SC3C(=O)N(c4ccccc4)C(=O)C32)cc1 (centres undefined) ?
HP1b binding inh: -15%; G9a block: 8.9µM*; JMJD2A Tudor: inconclusive; BAZ2B block: inconclusive; CtBP-E1A blk: 0; Six1-Eya2 inh: -2

What do the screens show for `C[C@@H]1CN([C@@H](C)CO)C(=O)CCCn2nncc2CO[C@@H]1CN(C)C(=O)OCc1ccccc1`?
CtBP-E1A blk: 3; Six1-Eya2 inh: 9

What do the screens show for `Nc1[nH]nc2ncc3cc4ccccc4nc3c12`?
HP1b binding inh: 26%; G9a block: 35µM*; JMJD2A Tudor: -21%; BAZ2B block: inconclusive; CtBP-E1A blk: -23; Six1-Eya2 inh: inconclusive

What do the screens show for `O=C(N/N=C/C=C/c1ccco1)c1ccncc1`?
HP1b binding inh: inconclusive; JMJD2A Tudor: 79µM*; BAZ2B block: 8%; CtBP-E1A blk: 0; Six1-Eya2 inh: -8

How did COc1ccc(-c2n[nH]c(=S)n2-c2ccc(C)cc2C)cc1 do in these assays?
HP1b binding inh: 29%; G9a block: 14%[0.501 µM]; JMJD2A Tudor: inconclusive; BAZ2B block: -28%; Six1-Eya2 inh: -5

How did COC(=O)c1cccc(Nc2nn3c(=O)c4cc5c(cc4nc3s2)OCO5)c1 do in these assays?
HP1b binding inh: 15%; G9a block: 6%[59 µM]; JMJD2A Tudor: -3%; BAZ2B block: -2%

What do the screens show for `Nc1ncnc(N)c1N=Nc1ccccc1`?
HP1b binding inh: 16%; G9a block: 5%; JMJD2A Tudor: -15%; BAZ2B block: -6%; CtBP-E1A blk: -22; Six1-Eya2 inh: -5

How did COc1ccccc1C(=O)NCCNC(=O)c1ccco1 do in these assays?
HP1b binding inh: inconclusive; G9a block: -7%[59 µM]; JMJD2A Tudor: 25µM*; BAZ2B block: 1%; CtBP-E1A blk: 4; Six1-Eya2 inh: 5

How did CCOC(=O)c1ccc(CNCc2ccccc2)cc1 do in these assays?
HP1b binding inh: 10%; G9a block: inconclusive; JMJD2A Tudor: -12%; BAZ2B block: -3%; CtBP-E1A blk: -7; Six1-Eya2 inh: 10

Results for COc1ccc(-n2c(=O)c3ccccc3c3ccccc3c2=O)c(OC)c1 ?
HP1b binding inh: 30%; G9a block: 10µM*; JMJD2A Tudor: -30%; BAZ2B block: -8%; CtBP-E1A blk: -1; Six1-Eya2 inh: -16

What do the screens show for `COC(=O)C1=C(C(=O)OC)SC2(S1)C(C(=O)OC)=C(C(=O)OC)SC1=C2c2cc(C)ccc2NC1(C)C`?
HP1b binding inh: -81%; G9a block: inconclusive; JMJD2A Tudor: 56µM*; BAZ2B block: inconclusive; CtBP-E1A blk: -10; Six1-Eya2 inh: 6

What do the screens show for `O=[N+]([O-])c1cccnc1SCc1ccccc1`?
HP1b binding inh: 35µM*; G9a block: 45µM*; JMJD2A Tudor: 14µM*; BAZ2B block: 32µM*; CtBP-E1A blk: -23; Six1-Eya2 inh: -20

How did Oc1ccc2ccccc2c1N=Nc1ccccc1F do in these assays?
HP1b binding inh: inconclusive; G9a block: 2.2µM*; JMJD2A Tudor: 3.5µM*; BAZ2B block: 2.8µM*; CtBP-E1A blk: inconclusive; Six1-Eya2 inh: -88*

Results for OC(COC(c1ccc(F)cc1)c1ccc(F)cc1)CN1CCCC(C(F)(F)F)C1 (centres undefined) ?
HP1b binding inh: inconclusive; G9a block: 11µM*; JMJD2A Tudor: 3.5µM*; BAZ2B block: 50µM*; CtBP-E1A blk: 0; Six1-Eya2 inh: 6
